Drawing on PubChem BioAssay (NCATS), this text covers activation for 40 compounds.

Several values for one entry are separate records, joined by “and”; a condition that tells them apart may be missing. Equal entries are not always repeated. Results filed as inconclusive are left out. Activity calls are given as the source filed them. Calls follow the shape of the dose curve; as a rule, active = well fitted activation curve with a large enough effect; inconclusive = small, poorly fitted or top-dose-only effect; inactive = no such curve, though single readings can be large or run the other way. Residues, ends and D or L forms follow the SMILES beside them.

For the assay, the target named is Cellular tumor antigen p53 (Homo sapiens) (UniProt P04637). The experiment in a line: Primary qHTS for small molecule compounds that upregulate eGFP-tagged delta133p53alpha (in N-terminal) cells. (AID 2060322).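 Also: cells pre-induced with doxycycline then dosed without doxycycline; series mostly up to about 56 µM; 0% = DMSO vehicle and 100% = reference activator; nearly all actives have a fitted effect of over 75% in size.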 Conditions: NCI-H358 eGFP-delta133p53alpha fluorescence, 24 h; activation: stronger effect = higher value. From the text: Assay Development and Screening Technology
Cellular tumor antigen p53 (Homo sapiens), sequence (P04637 whole entry, looked up): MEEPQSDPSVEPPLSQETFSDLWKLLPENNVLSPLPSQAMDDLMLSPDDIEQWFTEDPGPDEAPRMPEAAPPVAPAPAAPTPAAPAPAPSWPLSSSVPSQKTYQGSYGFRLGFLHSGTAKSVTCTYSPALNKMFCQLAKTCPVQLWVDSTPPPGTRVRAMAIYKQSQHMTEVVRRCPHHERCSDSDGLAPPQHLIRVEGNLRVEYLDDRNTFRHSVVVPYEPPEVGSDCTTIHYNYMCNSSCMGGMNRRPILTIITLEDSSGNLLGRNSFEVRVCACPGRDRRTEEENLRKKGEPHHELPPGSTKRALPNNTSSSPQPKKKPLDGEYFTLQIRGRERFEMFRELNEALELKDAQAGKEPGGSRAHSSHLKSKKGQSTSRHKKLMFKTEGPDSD
National Center for Advancing Translational Sciences (NCATS),
National Institute of Health (NIH), Rockville, Maryland
Cellular senescence (CS) is one of the hallmarks of aging and age-related diseases. Senescent cells are characterized by an irreversible growth arrest, an increase in senescence-associated beta-galactosidase (SA-beta-gal) activity and p16INK4a expression, an activation of the DNA damage response pathways, and the emergence of a senescence-associated secretory phenotype (SASP).
Delta133p53alpha, a human/primate-specific p53 protein isoform, delays or inhibits the induction of CS and SASP in various types of human cells, including progeria-derived fibroblasts, primary normal astrocytes, and CD8+ T lymphocytes. Induction of delta133p53alpha with small molecule compounds may provide therapeutic opportunities for inhibition of senescence/SASP-associated pathologies in progeria syndromes, astrocyte-mediated neuroprotection in neurodegenerative diseases, and possibly prevention and treatment of a wider range of senescence- and aging-associated diseases.
Here we report the development and validation of a cell-based quantitative high throughput screening (qHTS) assay in 1,536-well format. This qHTS assay uses the NCI-H358 cell line with doxycycline-inducible expression of enhanced green fluorescent protein (eGFP)-tagged delta133p53alpha, which allows efficient and highly quantitative measurement of the protein levels.
PROTOCOL TABLE (as described by Inglese J, Shamu CE and Guy RK. 2007)
SEQUENCE No. (e.g., 1, 2, 3, etc.); […] (e.g., Cells, Incubation, Reagent, etc.); VALUE; DESCRIPTION.
1; Cells; 4uL; 800 doxycycline treated cells / well in doxycycline-free media, 1536-well black, clear-bottom low base Aurora microplates.
2; Compounds; 23 nL; Kalypsis pin tool (Wako) equipped with 1536-well pin heads, 5-azacytidine positive control.
3; Incubation; 24 hr; 37C, 5% CO2; 95% relative humidity.
4; Aspiration; 1x; BioTek EL406 washer dispenser (Agilent).
5; Fixing; 3.5% paraformaldehyde, BioTek EL406 washer dispenser (Agilent).
6; Washing; 1x PBS; BioTek EL406 washer dispenser (Agilent).
7; Nuclei staining; 1:1000 dilution of Hoechst 33342 (Thermofisher), BioTek EL406 washer dispenser (Agilent).
8; Incubation; 20 min; in the dark at room temperature.
9; Washing; 2x, 1x PBS (ThermoFisher), BioTek EL406 washer dispenser (Agilent).
10; Reagent; 10 uL; 1x PBS per well, sealed with clear adhesive tape.
NOTES (numbers refer to sequence numbers above).
1. NCI-H358 cells expressing eGFP-tagged delta133p53alpha were grown in T75 culture flasks and treated with doxycycline for 24h, at 10 ng/ml for eGFP-D133p53a cells (N-terminal cell) and 100 ng/ml for D133p53a-eGFP cells (C-terminal cells). Cells were trypsinized, counted using a Counted 3 Automated Cell Counter (Thermo Fisher), and diluted to a concentration of 200,000 cells/ml. A Multidrop Combi Reagent Dispenser (ThermoFisher) was used to dispense 800 cells/well in […] of doxycycline-free media, into 1536-well black/clear bottom low base plates (AuroraMicroplates).
2. After plating cells, 23 nl of compound library, DMSO vehicle control or positive control (5-azacytidine) were transferred by Pin Tool (Wako). The plate map layout was the same for each plate: (column 1) non-doxycycline treated cells + DMSO vehicle control; (column 2) doxycycline treated cells + DMSO vehicle control baseline; (column 3) doxycycline treated cells + positive control 57.5 uM final concentration 5-azacytidine; (column 4) doxycycline treated cells + serial dilution of 5-azacytidine, 16-point 1:2 titration spanning 1.8 nM to […] final concentration; (columns 5-48) doxycycline treated cells + titration of library compounds.
3. Cells were incubated at 37 °C, 5 % CO2, 95% RH with breathable metal lid for 24h.
4-10. […] After two washes, 10 ul of 1X PBS (Thermo Fisher) was dispensed to each well. Clear adhesive plate seals (VWR) were applied and plates stored at 4 °C.
11. […]
Background: In qHTS, concentration-response curves come from the screen itself.
Take `CC(C)Oc1ccc(-c2cnc3c(-c4ccnc5ccccc45)cnn3c2)cc1`: the activation is -6.21% (inactive). With `Cc1c(C(=O)Nc2ccc(N3C[C@@H](C)O[C@@H](C)C3)nc2)cccc1-c1ccc(OC(F)(F)F)cc1`, the activation was 18.3% (inactive) and -6.33% (inactive). With `CC(=O)N[C@@H](CO)C(=O)N[C@@H](CC(=O)O)C(=O)N[C@@H](CCCCN)C(=O)N1CCC[C@H]1C(=O)O` (Ac-SDKP-OH) the figure was -24.3% (inactive). To `CC(C)(O)c1cc2nc(-c3cnc(N)nc3)nc(N3CCOCC3)c2s1` belongs 18.8% (inactive). To `CC(=O)NC(C(=O)O[C@H]1CCC(C)(C)[C@@H]2CC=C3C(=O)OCC3(O)[C@@]12C)C(C)C` (stereo not given in full) belongs 20.6% (inactive). In the case of `O=C(O)Cn1c(=O)n(Cc2ccc(Br)cc2F)c(=O)c2ccc(Cl)cc21`, the activation was -5.08% (inactive). As to `COc1cc(C(=O)NC2CCN(C)CC2)ccc1Nc1ncc2c(n1)N(C1CCCC1)CCC(=O)N2C(C)C`, the activation was 7.36% (inactive). As for `CCNC1(C(N)=O)CCN(c2ncnc3c2nc(-c2ccccc2Cl)n3-c2ccc(Cl)cc2)CC1`, the activation is 0.477% (inactive). With `COC(=O)c1ccnc(-c2cc(C(=O)Nc3ccc(C4(N)CC4)cc3)ccn2)c1` the figure was 1.67% (inactive); with `O=C(O)COCCN1CCN([C@H](c2ccccc2)c2ccc(Cl)cc2)CC1`, -5.73% (inactive). To `Cc1ccc(C(=O)NCCCCCC(=O)Nc2ccccc2N)cc1` belongs 11.2% (inactive); to `O=C(NCCCn1ccnc1)c1cc(-c2ccco2)on1`, -9.07% (inactive). As to `CC(=O)NC1CC(=O)C23C(=O)NC(Cc4c[nH]c5ccccc45)C2C(C)=C(C)C(O)C3/C=C/CC(C)/C=C(/C)C(O)C1O` (stereo not given), the activation was 8.93% (inactive).

As to `CC(C)=CCC[C@](C)(O)[C@H]1CC[C@]2(C)[C@@H]1[C@H](O)CC1[C@@]3(C)CC[C@H](O)C(C)(C)[C@@H]3[C@@H](O[C@@H]3O[C@H](CO)[C@@H](O)[C@H](O)[C@H]3O[C@@H]3O[C@H](CO)[C@@H](O)[C@H](O)[C@H]3O)C[C@]12C` (stereo not given in full), the activation is -11.6% (inactive).

Regarding `COC(=O)C1=CO[C@@H](O[C@@H]2O[C@H](CO)[C@@H](O)[C@H](O)[C@H]2O)C2C1CC(O)C2C` (stereo not given in full), the activation was 2.29% (inactive).

For `CC(C)(O)[C@@H]1CC[C@]2(CO)[C@@H](O)CC[C@](C)(O)[C@H]2[C@@H]1O[C@@H]1O[C@H](CO)[C@@H](O)[C@H](O)[C@H]1O`, the activation is 1.53% (inactive). With `C[C@H]1C[C@H]2[C@@H]3CCC4=CC(=O)C=C[C@]4(C)[C@@]3(F)[C@@H](O)C[C@]2(C)[C@@]1(O)C(=O)COP(=O)(O)O` the figure was 1% (inactive). To `CC(=O)O[C@@H]1[C@H](O[C@@H]2O[C@H](CO)[C@@H](O)[C@H](O)[C@H]2O)[C@@H](O[C@@H]2O[C@@H](C)[C@H](O)[C@@H](O[C@@H]3O[C@H](CO)[C@@H](O)[C@H](O)[C@H]3O)[C@H]2O)[C@H](OC(=O)C23CCC4(C)C(=CCC5C6(C)CC(O)C(O[C@@H]7O[C@H](C(=O)O)[C@@H](O)[C@H](O)[C@H]7O)C(C)(C(=O)O)C6CCC54C)C2CC(C)(C)CC3O)O[C@@H]1C` (stereo not given in full) belongs 22.9% (inactive); to `Oc1c(Cl)cc(Cl)c2cccnc12`, 16.4% (inactive) and -7.96% (inactive). With `C[N+]1(C)[C@@H]2CC[C@H]1CC(OC(=O)C(O)c1ccccc1)C2` (stereo not given in full) the figure was 13.7% (inactive). On to `CCn1cc(C(=O)O)c(=O)c2cc(F)c(N3CCN(C)CC3)cc21`, for which the activation is -2.51% (inactive) and -35.6% (inactive). With `C[C@@H]1CC[C@H]2C(C)(C)[C@H](O)[C@H](O)C[C@]2(C)[C@@]12Cc1c(O)cc3c(c1O2)CNC3=O` the figure was -3.82% (inactive); with `CC(=O)OC1C[C@]2(C)C(O)CC(C)=C[C@H](OC(=O)c3ccc(O)cc3)C2[C@]1(O)C(C)C` (stereo not given in full), -20.6% (inactive); with `C=C1C(OC(C)=O)CCC2(C)CC3(O)OC(=O)C(C)=C3CC12` (stereo not given), -3.57% (inactive). To `CC1OC(O[C@@H]2[C@H](O)[C@@H](OC3OC(CO)C(O)C(O)C3O)[C@H](OC(=O)[C@]34CCC(C)(C)C[C@H]3C3=CCC5[C@@]6(C)CC[C@H](O[C@@H]7O[C@H](C(=O)O)[C@@H](O)[C@H](O[C@@H]8OC[C@@H](O)[C@H](O)[C@H]8O)[C@H]7O[C@@H]7O[C@H](CO)[C@H](O)[C@H](O)[C@H]7O)[C@@](C)(C=O)C6CC[C@@]5(C)[C@]3(C)C[C@H]4O)O[C@@H]2C)C(O)C(O)C1OC1OCC(O)C(O)C1O` (stereo not given in full) belongs 5.34% (inactive). With `CCCCCCCCCCCCCCCCCCO` the figure was 3.35% (inactive); with `O=C1NC2CCc3nc4ccccc4c(=O)n3C2=Nc2ccccc21` (stereo not given), -8.93% (inactive); with `CCCn1c(=O)c2c(ncn2C)n(CCC)c1=O`, -49.6% (inactive). For `C[C@H](c1ccc(F)cc1CCCC(=O)O)N(c1cc(F)ccc1F)S(=O)(=O)c1ccc(Cl)cc1`, the activation was -2.61% (inactive) and 2.68% (inactive). With `C=C1C(=O)O[C@@H]2C[C@]3(C)[C@@H](CCC(C)=O)[C@@H]3C[C@H]12` the figure was 5.36% (inactive); with `OC[C@H]1O[C@@H](OC[C@H]2O[C@@H](OCc3ccccc3)[C@H](O)[C@@H](O)[C@@H]2O)[C@H](O)[C@@H](O)[C@@H]1O`, -3.82% (inactive); with `CCCN(CC1CC1)c1nc(C)nc(Nc2c(Cl)cc(Cl)cc2Cl)c1Cl`, -22.7% (inactive). With `CCCCCCOC(=O)N=C(N)c1ccc(NCc2nc3cc(C(=O)N(CCC(=O)OCC)c4ccccn4)ccc3n2C)cc1` the figure was 20.7% (inactive).

Consider `COc1cc2c(cc1OC)CC(=O)N(CCCNC[C@H]1Cc3cc(OC)c(OC)cc31)CC2`, for which the activation was -11.7% (inactive).

`O=C(NC1CCC1)c1ccc(C#Cc2cccc(F)c2)nc1`: the activation was 21.4% (inactive). To `COc1cc(O)cc(C)c1C(=O)O[C@H]1[C@@H](OC(C)=O)[C@H](n2ccc(=O)[nH]c2=O)O[C@@H]1CO` belongs -32.8% (inactive).

Regarding `N#CCc1ccc(O)cc1O[C@@H]1O[C@H](CO)[C@@H](O)[C@H](O)[C@H]1O`, the activation was -11.6% (inactive). To `OC[C@H]1O[C@@H](OC(CCCCc2ccc(O)cc2)CCc2ccc(O)cc2)[C@H](O[C@@H]2OC[C@](O)(CO)[C@H]2O)[C@@H](O)[C@@H]1O` (stereo not given in full) belongs -24.4% (inactive); to `Cc1cn[nH]c1`, 25.4% (inactive) and 16.2% (inactive) and -25.1% (inactive); to `CC1(C)CCCC2(C)C1C(=O)C=C(C(=O)O)C2(O)C(=O)O` (stereo not given), 41.2% (inactive).
